Assay outcomes as filed in PubChem.
LAP4 TOR yeast: yeast TOR pathway LAP4-GFP modulation; S. cerevisiae LAP4-GFP multiplex, flow cytometry GFP, 3 h; median GFP as percent of DMSO wells; GFP response vs DMSO, % at 10 µM; 0.34% of 320,000 active; AID 2023;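 active = GFP response vs DMSO above a set limit, about the screen mean plus 3 SD, cut at about 150% in these data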
RPL19A TOR yeast: alters RPL19A-GFP fluorescence in TOR pathway yeast screen; 0.3% of 330,000 active; percent response vs DMSO, % at 10 µM; S. cerevisiae RPL19A-GFP strain, flow cytometry, 3 h; active compounds read low; AID 2025;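 active = percent response vs DMSO below 50%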;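 also: median channel GFP fluorescence of the barcoded RPL19A-GFP strain; ratio of sample median GFP to plate DMSO average so 100% = DMSO; lower means less RPL19A-GFP as with rapamycin TOR inhibition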
CIT2 TOR yeast: yeast TOR pathway CIT2-GFP modulation; 0.065% of 320,000 active; GFP response vs DMSO, % at 10 µM; AID 2029; S. cerevisiae CIT2-GFP strain, flow cytometry, 3 h; 100 means same as DMSO wells;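 active = GFP response relative to DMSO above a set limit, near the screen mean plus 3 SD, cut at about 150% in these data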;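 also: ratio of well median GFP fluorescence to mean of DMSO wells on the plate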
Myeloid diff MLP: compounds promoting myeloid differentiation. calls only at 10 µM. 1% of 360,000 active. ER-HoxA9 myeloid progenitors, lysozyme-GFP differentiation, flow cytometry. AID 624256;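 active = normalized GFP-positive differentiation at or above the plate's own cutoff, the solvent-only control mean plus 3 SD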;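 also: cells exposed to compound for four days before flow analysis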
MEP2-GFP yeast: alters MEP2-GFP fluorescence in TOR pathway yeast screen | S. cerevisiae MEP2-GFP strain, flow cytometry GFP, 3 h; 100% = DMSO control level | GFP response vs DMSO, % at 10 µM | 0.51% of 330,000 active | AID 2016;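 active = GFP response versus DMSO above a set limit, roughly screen mean plus 3 SD, cut at about 180% in these data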;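 also: median GFP fluorescence of the barcode-gated MEP2-GFP cells per well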
AGP1-GFP MLPCN: alters AGP1-GFP fluorescence in TOR pathway yeast screen; 0.02% of 320,000 active; S. cerevisiae AGP1-GFP multiplex flow cytometry, 3 h; GFP as percent of DMSO wells; GFP response vs DMSO, % at 10 µM;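 active = GFP response relative to DMSO above a set limit, near screen average plus 3 SD, cut at about 150% in these data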;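 also: median GFP channel fluorescence of the gated AGP1 strain per well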
Myeloid diff: promotes myeloid progenitor differentiation; shares compounds with Myeloid diff MLP; ER-HoxA9 myeloid progenitors, GFP/Mac1 double-positive flow; calls only; 2% of 2,300 active; AID 651706;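 active = share of green or green-and-red cells above 9 and 9% in run 1 or 4 and 3% in run 2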
GFP autofluor: counter-screen for myeloid differentiation promoters: compound fluorescence | ER-HoxA9 myeloid progenitors, no estrogen, GFP autofluorescence flow cytometry; vehicle wells 0%, positive control 100% | shares compounds with Myeloid diff MLP | fluorescence response, % (concentration not given with the values) | 7.4% of 2,300 active;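 active = over 5% cells positive for green fluorescent reporter, or over 2% positive for both it and APC stain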;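 also: range taken on the double positive population between DMSO and positive control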
* hit, by the source's call; i = inactive; · = no result shown; + = active, no number. Most compounds without a hit are left out; they make up all but 1.8% or so of the library.

SMILES	LAP4 TOR yeast	RPL19A TOR yeast	CIT2 TOR yeast	Myeloid diff MLP	MEP2-GFP yeast	AGP1-GFP MLPCN	Myeloid diff	GFP autofluor
COC(=O)C1=C(c2cc3ccccc3s2)C[C@@H]2CC[C@H]1N2C(=O)NC1CCCCC1	124.6	95.3	85.9	i	91.3	84.0	+	0.3
COc1ccc2c3c1OC1C(O)C=CC4[C@@H](C2)N(C)CC[C@]314 (stereo partly specified)	111.2	100.4	102.5	·	101.2	102.7	·	·
CCCCCCn1c(O)c(C=Nc2ccccc2N2CCOCC2)c(=O)[nH]c1=S	102.3	95.4	94.8	i	98.4	101.4	i	0.0
Cc1cc(N2CCCC2)ccc1C=C(C#N)C#N	121.7	102.0	103.3	+	114.7	109.7	i	3.7
C=CCN1C(=O)C2(C(C(=O)OCC)=C(N)Oc3ccccc32)c2c1c1ccccc1oc2=O (stereo unspecified)	99.5	105.0	·	i	100.5	103.6	i	0.0
O=C1NC(=O)C2(CCCc3ccc(N(CCCl)CCCl)cc32)N1 (stereo unspecified)	·	·	·	i	·	·	·	·
COc1ccc2c(c1OC)CN1CCc3cc4c(cc3C1C2)OCO4 (stereo unspecified)	88.8	106.2	103.4	i	114.5	98.5	i	0.3
CCCCn1c(O)c(C(C)=NCCc2c[nH]c3ccccc23)c(=O)[nH]c1=O	92.0	93.8	96.9	i	90.2	93.1	·	·
COC(=O)C1=C(c2cccc(C#N)c2)C[C@@H]2CC[C@H]1N2C(=O)NC1CCCCC1	107.4	101.3	100.4	+	98.5	104.5	i	0.0
CCN(CC)S(=O)(=O)c1ccc(C)c(NCC(=O)Nc2ccc(C#N)c(Cl)c2)c1	94.1	100.3	108.2	+	101.0	103.0	i	0.0
O=C(N/N=C/c1c(O)n(Cc2ccc(F)cc2)c(=O)[nH]c1=O)c1ccccc1	110.9	96.8	114.6	i	101.8	101.1	·	·
CCOC(=O)C1=C(N)Oc2c(c(=O)oc3ccccc23)C12C(=O)N(C)c1ccccc12 (stereo unspecified)	98.9	99.7	103.6	i	105.8	106.7	·	·
Cn1c(=O)n(CC(=O)N2CCC3(CC2)OCCO3)c(=O)c2ccccc21	102.9	96.7	93.5	+	99.4	97.4	i	0.0
CC(=O)N1CCN(CC(=O)Nc2ccc(C#N)c(Cl)c2)CC1	97.5	95.3	102.0	i	94.1	97.5	·	·
COc1ccc(-n2nnnc2C(CCc2ccccc2)N2CCC3(CC2)C(=O)NCN3c2ccccc2)cc1 (stereo unspecified)	·	·	·	i	·	·	·	·
CC1CCN(C(CC(=O)c2ccccc2)C(=O)c2ccccc2)CC1 (stereo unspecified)	·	·	·	i	·	·	·	·
N#CC1c2ccccc2-n2nncc2CN1S(=O)(=O)c1ccccc1 (stereo unspecified)	·	·	·	i	·	·	·	·
